# Experimental data as given in ChEMBL document CHEMBL3988442, “University of Dundee, Small-Polar-MMV Screening Library” (2021).
# Molecular target: T1, Aspartate--tRNA(Asp/Asn) ligase (Mycobacterium tuberculosis (strain ATCC 25618 / H37Rv)) (UniProt P9WFW3); also: in the data most compounds retested in dose-response had high values
# T1 sequence (whole entry): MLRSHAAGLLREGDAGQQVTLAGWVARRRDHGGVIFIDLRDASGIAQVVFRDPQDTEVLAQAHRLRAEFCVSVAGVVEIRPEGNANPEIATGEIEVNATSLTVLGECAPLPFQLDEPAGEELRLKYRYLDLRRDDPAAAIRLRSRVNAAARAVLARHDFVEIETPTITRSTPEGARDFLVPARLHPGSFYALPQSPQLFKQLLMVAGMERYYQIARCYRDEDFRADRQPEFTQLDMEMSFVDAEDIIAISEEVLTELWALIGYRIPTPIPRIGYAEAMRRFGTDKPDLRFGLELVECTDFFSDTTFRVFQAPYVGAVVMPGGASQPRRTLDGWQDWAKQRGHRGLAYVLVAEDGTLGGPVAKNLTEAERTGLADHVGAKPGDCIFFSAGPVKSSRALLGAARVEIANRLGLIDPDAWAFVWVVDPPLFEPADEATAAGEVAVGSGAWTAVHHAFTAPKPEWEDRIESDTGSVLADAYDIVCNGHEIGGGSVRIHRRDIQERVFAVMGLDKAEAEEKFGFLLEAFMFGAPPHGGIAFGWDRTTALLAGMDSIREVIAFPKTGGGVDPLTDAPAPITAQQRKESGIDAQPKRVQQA
# Assay: Assay for Asp RNA synthetase-1 from Mycobacterium tuberculosis
# Format: functional
# Set-up: scale not given: direction of the effect not stated beside the values
# Conditions: 30 µM
row,Compound,Percent Effect [%]
1,Cc1ccc(S(=O)(=O)NC(=O)c2cccc(OCC(N)=O)c2)s1,2.86
2,O=C(Cc1cccc(F)c1)NCCNCc1ccco1,0.577
3,Cc1ccc2c(ccn2CCC(=O)O)c1,0.776
4,Cc1noc(C(C)C)c1C(=O)NCCN1CCCCCC1=O,2.13
5,c1ccc2oc(CCCN3CCCC3Cn3cncn3)nc2c1 (stereo not given),-1.22
6,CCc1n[nH]c(C2CN(Cc3nccn3CC)CCO2)n1 (stereo not given),1.7
7,NC(=O)C1CCN(CCc2ccc(NC(=O)C3CCC3)cc2)CC1,3.99
8,c1cnn(CC2CN(c3ncnc4sccc34)CCO2)c1 (stereo not given),2.38
9,Cc1cccn2cc(CC(=O)N3CCCC(n4cncn4)C3)nc12 (stereo not given),1.06
10,CCCn1nc2c(cc1=O)CN(CCCS(N)(=O)=O)CC2,18.8
11,Cn1nnc2c1CCN(CC1CC1)C2COCc1ccccc1 (stereo not given),1.84
12,O=C1NCCN1C1CCCN(Cc2nnc(-c3ccc(F)cc3)o2)C1 (stereo not given),-2.77
13,COc1cccc(C(=O)NCCCN2CCc3ccccc3C2)c1OC,-2.13
14,Cc1nc(C)n(CC2CCCN2CC(=O)NCc2ccco2)n1 (stereo not given),4.57
15,CCn1nc(C(=O)N2CCCC(n3cncn3)C2)ccc1=O (stereo not given),-5.19
16,CC(C)c1cc(NC(=O)CN2CCc3cncnc3C2)on1,2.37
17,Cc1ncsc1C(=O)N(C)CCc1ccncc1,-1.68
18,CN(CCC(F)(F)F)C(=O)[C@H]1CSCN1C(=O)OC(C)(C)C,-5.95
19,CCOC1COC2(CCN(Cc3cccc(F)c3)CC2)C1 (stereo not given),-3.19
20,Cc1ccc(F)cc1S(=O)(=O)NCc1cccnc1N(C)C,4.75

row,Compound,Percent Effect [%]
1,Clc1ccc(-n2cc(CNC3CCc4ncnn4C3)cn2)cc1 (stereo not given),-5.31
2,Cc1cccc(CNCc2c(C(C)C)nn(C)c2N2CCOCC2)n1,7.04
3,CC(O)CN1CCN(C(=O)c2cn(-c3ccccc3Cl)nn2)CC1 (stereo not given),3.29
4,Cc1noc([C@@H]2C[C@H]3OCC[C@H]3N(S(C)(=O)=O)C2)n1,-0.616
5,Cc1n[nH]c(C)c1-c1cnc(CC2CCN(C)C2)cn1 (stereo not given),-0.897
6,COCCn1cc(C(=O)N2CCCC2c2cc(C)no2)ccc1=O (stereo not given),-2.11
7,Cc1nn(C)c(Cl)c1C1CCCN1C(=O)c1cc[nH]n1 (stereo not given),3.04
8,CN(Cc1nccn1CC(F)(F)F)C(=O)c1cccc(C#N)c1,1.68
9,COCCNC(=O)Nc1ccc(F)c(C(N)=O)c1,3.91
10,O=C1CN(Cc2nnc(-c3ccc(Br)o3)o2)CCN1,-1.11
11,CN1CCC/C1=N\S(=O)(=O)c1ccc(NC(=O)CCc2cccs2)cc1,1.3
12,NC(=O)C1CCN(C(=O)c2ccn(-c3ccc(F)cc3)n2)C1 (stereo not given),9.24
13,CCCN1CCN(C(=O)c2scnc2C)CC1,-0.389
14,COc1ccc(C2Nc3ccccc3C3=NCCCN32)cc1OC (stereo not given),3.81
15,CCc1ncncc1C(=O)N1CCN(Cc2c(C)noc2C)CC1,0.0281
16,O=C([C@@H]1CC[C@@H]2[C@@H](CCN2Cc2ccoc2)O1)N1CCCC1,0.466
17,Cn1ncc2c(=O)[nH]c(CN3CCC(Cc4ccccc4)CC3)nc21,-5.37
18,O=C(CCCc1ncc(-c2ccccc2)o1)N1CCN(CCO)CC1,-1.6
19,Cc1n[nH]c(C)c1NC(=O)CN1CCn2c(nnc2C(C)C)C1,0.173
20,COC(=O)c1sccc1S(=O)(=O)NCC1(O)CCOc2ccccc21 (stereo not given),-2.1

# Molecular target: Shiga toxin 2 (Escherichia coli O157:H7) (UniProt P09385+P09386)
# Assay: E. coli 0.157:H7 Shiga Toxin SOP - stx2 screening assay
# Format: functional
# Set-up: scale not given: direction of the effect not stated beside the values
# Conditions: 30 µM
row,Compound,Percent Effect [%]
1,Cc1ccc(S(=O)(=O)NC(=O)c2cccc(OCC(N)=O)c2)s1,-20.2
2,O=C(Cc1cccc(F)c1)NCCNCc1ccco1,3.74
3,Cc1ccc2c(ccn2CCC(=O)O)c1,-8.69
4,Cc1noc(C(C)C)c1C(=O)NCCN1CCCCCC1=O,-4.24
5,c1ccc2oc(CCCN3CCCC3Cn3cncn3)nc2c1 (stereo not given),7.93
6,CCc1n[nH]c(C2CN(Cc3nccn3CC)CCO2)n1 (stereo not given),-10.4
7,NC(=O)C1CCN(CCc2ccc(NC(=O)C3CCC3)cc2)CC1,-2.25
8,c1cnn(CC2CN(c3ncnc4sccc34)CCO2)c1 (stereo not given),-6.78
9,Cc1cccn2cc(CC(=O)N3CCCC(n4cncn4)C3)nc12 (stereo not given),-13.1
10,CCCn1nc2c(cc1=O)CN(CCCS(N)(=O)=O)CC2,7.35
11,Cn1nnc2c1CCN(CC1CC1)C2COCc1ccccc1 (stereo not given),0.25
12,O=C1NCCN1C1CCCN(Cc2nnc(-c3ccc(F)cc3)o2)C1 (stereo not given),-40.1
13,COc1cccc(C(=O)NCCCN2CCc3ccccc3C2)c1OC,-9.33
14,Cc1nc(C)n(CC2CCCN2CC(=O)NCc2ccco2)n1 (stereo not given),-5.68
15,CCn1nc(C(=O)N2CCCC(n3cncn3)C2)ccc1=O (stereo not given),18.8
16,CC(C)c1cc(NC(=O)CN2CCc3cncnc3C2)on1,5.67
17,Cc1ncsc1C(=O)N(C)CCc1ccncc1,19.9
18,CN(CCC(F)(F)F)C(=O)[C@H]1CSCN1C(=O)OC(C)(C)C,-17.7
19,CCOC1COC2(CCN(Cc3cccc(F)c3)CC2)C1 (stereo not given),-3.58
20,Cc1ccc(F)cc1S(=O)(=O)NCc1cccnc1N(C)C,-16.9

row,Compound,Percent Effect [%]
1,Clc1ccc(-n2cc(CNC3CCc4ncnn4C3)cn2)cc1 (stereo not given),-39.9
2,Cc1cccc(CNCc2c(C(C)C)nn(C)c2N2CCOCC2)n1,12.3
3,CC(O)CN1CCN(C(=O)c2cn(-c3ccccc3Cl)nn2)CC1 (stereo not given),-10.2
4,Cc1noc([C@@H]2C[C@H]3OCC[C@H]3N(S(C)(=O)=O)C2)n1,-25.2
5,Cc1n[nH]c(C)c1-c1cnc(CC2CCN(C)C2)cn1 (stereo not given),-18.2
6,COCCn1cc(C(=O)N2CCCC2c2cc(C)no2)ccc1=O (stereo not given),3.38
7,Cc1nn(C)c(Cl)c1C1CCCN1C(=O)c1cc[nH]n1 (stereo not given),-8.07
8,CN(Cc1nccn1CC(F)(F)F)C(=O)c1cccc(C#N)c1,-1.08
9,COCCNC(=O)Nc1ccc(F)c(C(N)=O)c1,-19.7
10,O=C1CN(Cc2nnc(-c3ccc(Br)o3)o2)CCN1,-65.1
11,CN1CCC/C1=N\S(=O)(=O)c1ccc(NC(=O)CCc2cccs2)cc1,-144
12,NC(=O)C1CCN(C(=O)c2ccn(-c3ccc(F)cc3)n2)C1 (stereo not given),3.03
13,CCCN1CCN(C(=O)c2scnc2C)CC1,5.75
14,COc1ccc(C2Nc3ccccc3C3=NCCCN32)cc1OC (stereo not given),-2.36
15,CCc1ncncc1C(=O)N1CCN(Cc2c(C)noc2C)CC1,36.8
16,O=C([C@@H]1CC[C@@H]2[C@@H](CCN2Cc2ccoc2)O1)N1CCCC1,1.2
17,Cn1ncc2c(=O)[nH]c(CN3CCC(Cc4ccccc4)CC3)nc21,0.0557
18,O=C(CCCc1ncc(-c2ccccc2)o1)N1CCN(CCO)CC1,-44.5
19,Cc1n[nH]c(C)c1NC(=O)CN1CCn2c(nnc2C(C)C)C1,13.2
20,COC(=O)c1sccc1S(=O)(=O)NCC1(O)CCOc2ccccc21 (stereo not given),6.1
